Screens (PubChem BioAssay)
In the library only some 2.3% were active in any assay of this set; here they are far more common.
Mm-Cpn inhibitor – Inhibitors of TCP-1 ring complex (TRiC) of Methanococcus maripaludis (MmCpn): qHTS; actives 0.031% (n = 330,000); purified Mm-Cpn ATPase, ADP Transcreener TR-FRET; Potency, µM (highest dose often 76.9 µM), without a hit: at the top dose activity, negative = inhibition, actives largely listed as inhibitors; Chaperonin Mm-Cpn (Methanococcus maripaludis); note: potency is the fitted concentration of half-maximal effect; % is set by controls: 0 for no effect and ±100 for the full control effect; nearly all actives have a fitted effect of over 80% in size
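25 nM Mm-CPN + cpd, 10 min 37°C; + 10 uM ATP, 30 min 37°C; buffer 30 mM Tris pH 7.4, 100 mM KCl, 5 mM MgCl2, 1 mM DTT; Transcreener ADP HTRF detection 30 min RT.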
FUS suppressor – qHTS for Suppressors of FUS Proteinopathy: Primary screen using FUS-linked yeast assay | S. cerevisiae FUS-expressing, growth rescue, OD600, 24 h | AID 1347120, 2019 | actives 0.24% (n = 390,000) | Potency, µM (highest dose often 76.6 µM), actives largely listed as activators;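 note: potency is the fitted concentration of half-maximal effect; plate controls were DMSO vehicle for no effect and reference control for full effect; nearly all actives have a fitted effect of over 55% in size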
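Quantitative HTS measuring growth restoration of FUS-toxic yeast. Galactose-induced cells (OD 0.005) were exposed 24hr at 30C to compounds at several concentrations, then absorbance at 600 nm was recorded.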
TDP-43 yeast inh – qHTS of TDP-43 Inhibitors. Potency, µM (titrated, usually from 46.1 µM), for the others: at the top dose growth rescue (activation), actives largely listed as activators. TDP-43 expressing yeast growth rescue, BacTiter-Glo, 24 h. AID 652104, 2013. actives 1.8% (n = 410,000); note: potency is the fitted concentration of half-maximal effect; % of control where 0% means no effect; nearly all actives have a fitted effect of over 50% in size
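Yeast cells expressing TDP-43 under galactose induction are exposed to compounds for 24 hr at 30 deg C. BacTiter-Glo luminescence measures growth, so protective compounds score as activators.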
aSyn yeast inh – qHTS of alpha-syn Inhibitors; Yeast expressing alpha-synuclein, growth rescue, BacTiter-Glo, 24 h; Potency, µM (titrated, usually from 46.1 µM), for the others: top-dose growth rescue (activation), most hits filed as activators; actives 0.14% (n = 370,000); note: potency is the fitted concentration of half-maximal effect; % of control where 0% means no effect; nearly all actives have a fitted effect of over 65% in size
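Readout is rescue of growth in alpha-synuclein-expressing yeast, so inhibitors of toxicity appear as activators. Growth after 24 hr at 30 deg C in galactose medium is quantified by luminescence.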
Abeta rescue – qHTS for compounds that reverse cellular toxicity of Amyloid beta (A-beta) peptide in yeast: Primary Screen | yeast expressing A-beta42, growth rescue, OD600, 48 h; response scale: 0% DMSO, 100% iron-clioquinol control | Potency, µM (doses to about 46.1 µM), hits mostly activators | actives 0.063% (n = 410,000); note: potency is the fitted concentration of half-maximal effect; nearly all actives have a fitted effect of over 55% in size
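Yeast A-beta toxicity model in growth medium with pinned compounds, 48 h at 30 C; growth read as absorbance at 600 nm. Normalized to FeCl3/clioquinol equimolar mix (positive) and DMSO (negative).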
CCT modulator – High-Throughput Screening for Modulators of Cytosolic Chaperonin Activity; purified chaperonin ATPase assay, HTRF ADP detection, 30 min; activity change, % (no concentration beside the values), hits read low; actives 0.3% (n = 360,000); in the data active = activity change below about -30%; note: % is set by controls: 0 for no effect and ±100 for the full control effect
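ATPase activity: ADP formed was measured by HTRF Transcreener (665/615 nm ratio) after 30 min at 37 deg C with 10 uM ATP. Compounds screened at one 76 uM concentration against 40 or 20 nM TRiC in Tris pH 7.4/KCl/MgCl2/DTT buffer.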
* = called active by the depositor; i = inactive; ? = inconclusive; . = not tested or not shown; [ ] = another dose, or the depositor's remark. Unless noted, calls come from the whole dose curve; as a rule, active = well fitted curve in the direction sought with a large enough effect; inconclusive = small, poorly fitted or top-dose-only effect, or another doubt; inactive = no such curve, though single readings can be large; an effect the other way counts as inactive or inconclusive.

SMILES | Mm-Cpn inhibitor | FUS suppressor | TDP-43 yeast inh | aSyn yeast inh | Abeta rescue | CCT modulator
O=C(CSc1ncnc2ccccc12)c1ccc2c(c1)OCCO2 | 20µM* | i | -25% | 0% | i | -2
Cc1cc(C(=O)Nc2ccc(Nc3ccccc3)cc2)ccc1[N+](=O)[O-] | 0% | i | 13µM* | 13% | i | 2
Cc1cc(C)n(Cc2ccc(C(=O)O)o2)n1 | 1% | i | -6% | -2% | i | -5
COCc1cc(Sc2ccc(Cl)cc2)nc(C)n1 | 2% | i | 11µM* | -6% | i | 0
CC(=O)N(Cc1c(C)nn(-c2ccccc2)c1Cl)c1ccc(Cl)cc1 | 1% | i | 6% | 18% | i | -2
Cc1ccc(NC2=C(Cl)C(=O)OC2OC(=O)c2ccc(C)cc2)cc1 (stereo not given) | 1% | i | 13µM* | 0% | i | -1
CCCN(C(=O)c1cc2c(s1)-c1ccccc1SC2)c1ccccc1F | . | i | 8% | . | i | .
CCOP(=O)(OCC)c1ccc2c(c1)C(=O)c1ccccc1-2 | . | i | . | . | . | .
Cc1ccc(C)n1-c1ccc(-c2ccnc(N)n2)cc1 | -1% | i | 32µM* | 11% | i | -4
N#Cc1ccccc1CSc1nnc(-c2ccncc2)o1 | -3% | ? | 22% | -13% | i | -2
O=C(c1ccc(CS(=O)c2ccccc2Cl)o1)N1CCN(c2cccc(Cl)c2)CC1 (stereo not given) | . | ? | ? | . | i | .
Cc1n[nH]c(C)c1S(=O)(=O)NCCc1cccc(F)c1 | . | i | . | . | . | .
C/C(=N/NS(=O)(=O)c1ccc(Cl)cc1)c1cccc(NC(=O)c2ccc(Cl)cc2Cl)c1 | -1% | i | 13µM* | 6% | i | 2
Cc1nc(-c2ccc(F)cc2)sc1CCNC(=O)c1cccs1 | . | i | 8.9µM* | . | i | .
COc1cc(NC(=O)COc2cc3oc(=O)cc(C)c3cc2Cl)cc(OC)c1OC | 1% | i | 2% | 0% | i | -59*
CCOC(=O)Cc1csc(NC(=O)COc2ccc(OC)cc2)n1 | 1% | i | 13µM* | -10% | i | 1
CCCn1c(CC)nc([N+](=O)[O-])c1S(=O)(=O)c1ccccc1 | -4% | i | 25µM* | 6% | i | -4
COc1ccc2c(c1)OC[C@H]1[C@H]2N2C(=O)c3cc(C)ccc3NC(=O)[C@@]2(C)[C@H]1c1ccccc1 | -7% | i | ? | 4% | i | 0
CCn1c2ccccc2c2cc(NC(=O)COC(=O)c3ccc(F)cc3Cl)ccc21 | . | i | . | . | . | .
CCCCN1CCS(=O)(=O)N(Cc2cn(Cc3ccc(C)cc3)nn2)C(C(=O)OC)C1 (stereo not given) | . | i | . | . | . | .
CC(C)(C)c1ccc(O)c(N=Cc2cccc([N+](=O)[O-])c2)c1 | . | . | . | -2% | . | .
C=CCNc1nc(Cl)nc(NC2CCCCC2)n1 | 2% | i | 16µM* | -17% | i | -5
O=C1CC(N2CCCC2)=NC(=O)N1c1ccc(Br)cc1 | . | i | . | . | . | .
CN(C)c1nc(Cl)nc(N(C#N)CCOc2ccccc2)n1 | 0% | i | 11µM* | 1% | i | 0
CCN(CC)CCCN1C(=O)C2=C(C1=O)C1N(C)c3ccccc3[C@@]13C[C@@H](CO)N(C(=O)CCC(=O)OC)C3=N2 (stereo not given in full) | . | i | . | . | . | .
SMILES | Mm-Cpn inhibitor | FUS suppressor | TDP-43 yeast inh | aSyn yeast inh | Abeta rescue | CCT modulator
CC(=O)c1sc(Nc2ccc3c(c2)OCO3)nc1C | . | i | 13µM* | 30% | i | 0
CC(=O)NC1C(=O)N=C(SCC(=O)Nc2ccc(C(F)(F)F)cc2Cl)NC1=O (stereo not given) | 1% | i | -12% | -8% | i | -53*
CCOc1ccc(/C=C/c2nc(C#N)c(N3CCN(c4ccccc4)CC3)o2)cc1 | . | i | 13% | . | i | .
NC(=S)c1ccc(OCCCc2ccccc2)cc1 | . | i | 10µM* | 8% | i | 1
CC(=O)Nc1cccc(NC(=O)CCn2c(=O)sc3ccccc32)c1 | 0% | i | 17% | -1% | ? | 1
O=P(c1ccccc1)(c1ccccc1)c1cnc2ccccn12 | . | i | . | . | . | .
COC(=O)CN1CCN(C(=O)c2csc(-c3ccccc3)n2)CC1 | . | i | . | . | . | .
O=C1c2ccccc2C(=O)N1c1ccc(S(=O)(=O)N2CCOCC2)cc1 | . | . | . | -6% | . | .
Cc1[nH]c2ccccc2c1N=Nc1cccc(C(=O)O)c1 | -8% | i | 18µM* | -59% | i | 0
CC(C)c1ccccc1NC(=O)CSc1nnc(COc2ccccc2)o1 | . | i | ? | . | i | .
Brc1ccc(-c2nc(-c3ccncc3)no2)o1 | 0% | i | 13µM* | 3% | i | -1
C[C@H](CO)N1C[C@H](C)[C@@H](CN(C)C(=O)Nc2ccc(C(F)(F)F)cc2)Oc2c(cccc2N(C)C)C1=O | 4µM* | i | 0% | -1% | i | -3
CCn1c(=O)n(CC(=O)N2CCC(C)CC2)c(=O)c2ccccc21 | . | i | . | . | . | .
COc1ccc(S(=O)(=O)N2CCC(C(=O)NC(C)c3ccccc3)CC2)cc1 (stereo not given) | . | i | 18% | . | i | .
O=C1C=C(c2ccccc2)C[C@@H](c2ccc(Cl)cc2)C1 | 1% | i | 20µM* | 8% | i | -1
O=C(NNC(=O)c1ccc2ccccc2c1)c1ccc(Cl)c(Cl)c1 | . | i | -17% | -3% | i | -2
Cn1cccc1C(=O)Nc1nc(-c2ccccn2)cs1 | -1% | ? | 14µM* | ? | ? | 0
O=S(=O)(Nc1ccc2nc(-c3ccc(F)cc3)oc2c1)c1ccccc1 | . | i | 35µM* | . | ? | .
COc1cccc(N2CC(NC(=O)COc3ccc4ccccc4c3)CC2=O)c1 (stereo not given) | . | i | 14µM* | . | ? | .
ON=C(CCc1ccccc1)c1ccccc1 | . | i | 16µM* | 12% | i | -1
COc1ccc(Nc2c3c(nc4ccc(NC(=O)/C=C/c5cccc(OC)c5OC)cc24)CCCC3)cc1OC | . | ? | 9% | . | i | .
Nc1[nH]c(=S)nc2nnsc12 | . | . | . | -4% | . | .
C[C@H]1[C@@H](OC(=O)NCc2ccccc2Cl)CC[C@@]23CCCN2C(=O)CCC[C@@H]13 | . | i | . | . | . | .
c1ccc(N2CCN(c3nc4ccccc4n4cnnc34)CC2)cc1 | 0% | i | 35µM* | 5% | i | 1
COc1cc2c(NC3CCN(C)CC3)nc(N3CCCN(C)CC3)nc2cc1OCCCN1CCCCC1 | . | . | . | 4% | . | .
O=C(O)c1cncc(C#CCC2CCCCC2)c1 | 1% | i | 14µM* | 3% | i | -7
